# Measurements as given in PubChem BioAssay (NCATS).
# Results filed as inconclusive are left out. Activity calls are given as the source filed them. Calls follow the shape of the dose curve; as a rule, active = well fitted cell-killing curve with a large enough effect; inconclusive = small, poorly fitted or top-dose-only effect, or effect the other way; inactive = no such curve, though single readings can be large or run the other way.
# Test: Viability qHTS for spleen associated tyrosine kinase inhibitor (SYKi) drug resistant MV4-11 cells (AID 1963824); also: nearly all actives have a fitted effect of over 35% in size
# Settings: SYKi-resistant MV4-11 viability, CellTiter-Glo, 72 h; series mostly up to 45 µM; viability, % of control: at the top concentration
# How it was run: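 CellTiter-Glo luminescence, read 10 min after reagent addition, reports viability after a 72 hr compound exposure. Cells are an MV4-11 line made resistant to SYK inhibition, seeded at 500 per well onto compound-containing plates.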
# Potency is read from the fitted curve at half-maximal effect.
Compound,Potency,"viability, % of control"
CN(Cc1ccc(C(=O)O)cc1)c1ccc(OCc2c(-c3c(Cl)cccc3Cl)noc2C2CC2)nc1C(F)(F)F,16.4 µM (active),
CCN(CC)CCN(Cc1ccc(-c2ccc(C(F)(F)F)cc2)cc1)C(=O)Cn1c(SCc2ccc(F)cc2)nc(=O)c2c1CCC2,3.26 µM (active),
CC(C)C(=O)OC[C@H]1O[C@@H](n2ccc(N)nc2=O)[C@](C)(F)[C@@H]1OC(=O)C(C)C,,68.8% (inactive)
COc1cc2c(cc1OC)CN(C(=O)/C=C/c1c(-c3ccccc3)n(C)c3ncccc13)CC2,3.66 µM (active),
Cc1ccc(NS(=O)(=O)c2cc3c(cc2NC(C)CO)NC(=O)CC3)cc1C (centres undefined),10.2 µM (active),
CNc1ccc([N+](=O)[O-])c(Nc2ccc3[nH]ncc3c2)n1,5.8 µM (active),
CN(c1ccccc1CNc1nc(Nc2ccc3c(c2)CC(=O)N3)ncc1C(F)(F)F)S(C)(=O)=O,0.326 µM (active),
CC1=C(C(=O)O)/C(=C/CO[C@@H]2O[C@H](COC(=O)/C=C/c3ccc(O)cc3)[C@@H](O)[C@H](O)[C@H]2O)C(O)C1 (some centres undefined),,101% [at 17.3 µM] (inactive)
CNCc1cc(-c2ccccc2F)n(S(=O)(=O)c2cccnc2)c1,13 µM (active),
COc1cc(-c2cccc(O)c2)cc2c1OCO2,,78.7% (inactive)
COc1ccc(CCO[C@@H]2O[C@H](CO[C@@H]3OC[C@H](O)[C@H](O)[C@H]3O)[C@@H](O)[C@H](O)[C@H]2O)cc1,,95% [at 17.3 µM] (inactive)
Cc1cc(-c2ncc(-c3cccnc3)cc2/C=C/c2ccccc2)cnc1-c1cccnc1,,81.7% (inactive)
OCC(CO[C@@H]1O[C@H](CO)[C@@H](O)[C@H](O)[C@H]1O)c1ccc2c(c1)OCO2 (some centres undefined),,108% (inactive)
CC(=O)O[C@@](C)(C(=O)/C=C/C(C)(C)O)[C@H]1[C@H](O)C[C@@]2(C)[C@@H]3CC=C4[C@@H](C=C(O)C(=O)C4(C)C)[C@]3(C)C(=O)C[C@]12C,0.252 µM (active),
